Experimental data taken from PubChem BioAssay.

Target: Tumor necrosis factor receptor superfamily member 10B (Homo sapiens) (UniProt O14763)
Experiment: viability loss of caspase-8 NB7 cells with TRAIL – with/without TRAIL, luminescence panel, confirmation (AID 651596)
Settings: NB7 neuroblastoma + caspase-8, TRAIL sensitization, NB7 Caspase-8, with TRAIL, mean of runs, at 10 µM, stronger effect = higher value

Chain of Tumor necrosis factor receptor superfamily member 10B (Homo sapiens) (O14763 whole entry, looked up): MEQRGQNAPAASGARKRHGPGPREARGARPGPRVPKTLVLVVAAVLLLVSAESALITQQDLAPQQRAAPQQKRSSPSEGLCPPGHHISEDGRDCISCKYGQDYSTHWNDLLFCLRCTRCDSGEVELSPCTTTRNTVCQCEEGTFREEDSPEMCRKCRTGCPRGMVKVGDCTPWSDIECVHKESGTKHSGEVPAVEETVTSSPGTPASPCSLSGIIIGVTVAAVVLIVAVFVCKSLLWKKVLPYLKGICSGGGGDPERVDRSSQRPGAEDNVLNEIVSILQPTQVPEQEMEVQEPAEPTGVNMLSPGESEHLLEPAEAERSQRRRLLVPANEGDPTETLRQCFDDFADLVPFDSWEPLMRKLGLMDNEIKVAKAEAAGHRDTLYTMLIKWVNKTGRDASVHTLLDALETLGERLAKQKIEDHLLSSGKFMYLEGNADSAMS

Compound	activity [%]
O=C(Nc1ccc2ccccc2c1)c1ccccc1O	64.2
N#CC(C#N)=C1SC(=Nc2ccccc2)C(=Nc2ccccc2)N1c1ccccc1	92.6
CC(C)C[C@@H](CN1CCCC1CN1C(=S)NC[C@@H]1Cc1ccc(O)cc1)N1C[C@H](Cc2ccc(O)cc2)N(CC2CCCCCC2)C1=S (some centres not stated)	18.3
COc1ccc(N(Cc2cc(=O)[nH]c3ccccc23)C(=O)CCl)cc1	99.3
COc1ccc(OC)c(N(CCN2C(=O)c3ccccc3C2=O)C(=O)CCl)c1	98.7
COc1ccc2[nH]cc(C(=O)CCl)c2c1	99.1

Tested on: not listed separately
Experiment: as above
Settings: NB7 neuroblastoma + caspase-8, without TRAIL, NB7 Caspase-8, without TRAIL, mean of runs, at 10 µM

Compound	activity [%]
O=C(Nc1ccc2ccccc2c1)c1ccccc1O	52.8
N#CC(C#N)=C1SC(=Nc2ccccc2)C(=Nc2ccccc2)N1c1ccccc1	83.6
CC(C)C[C@@H](CN1CCCC1CN1C(=S)NC[C@@H]1Cc1ccc(O)cc1)N1C[C@H](Cc2ccc(O)cc2)N(CC2CCCCCC2)C1=S (some centres not stated)	52
COc1ccc(N(Cc2cc(=O)[nH]c3ccccc23)C(=O)CCl)cc1	99.5
COc1ccc(OC)c(N(CCN2C(=O)c3ccccc3C2=O)C(=O)CCl)c1	97.6
COc1ccc2[nH]cc(C(=O)CCl)c2c1	99.2
